Results filed as inconclusive are left out. Some structures have more than one record in an assay (separate samples or runs), and their calls can disagree. Active and inactive are the calls of the source. How the source made its calls, unless noted: active means hit-call score of the fitted dose curve at least 0.9, where 1 is the maximum; inconclusive means response in the unintended direction; inactive means score below 0.9.
Experiments:
[1] = biological target: Estrogen-related receptor gamma (Homo sapiens) (UniProt P62508); test: ATG_ERRg_TRANS: Attagene TRANS-FACTORIAL HepG2 Assay for human Estrogen-Related Receptor gamma (ERRg) (AID 2282977); conditions: HepG2 Attagene TRANS reporter, ERRg transactivation;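 further: hits increase reporter signal over DMSO so potencies reflect activators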
Sequence of Estrogen-related receptor gamma (Homo sapiens) (P62508 whole entry, looked up, the tested form may be a part): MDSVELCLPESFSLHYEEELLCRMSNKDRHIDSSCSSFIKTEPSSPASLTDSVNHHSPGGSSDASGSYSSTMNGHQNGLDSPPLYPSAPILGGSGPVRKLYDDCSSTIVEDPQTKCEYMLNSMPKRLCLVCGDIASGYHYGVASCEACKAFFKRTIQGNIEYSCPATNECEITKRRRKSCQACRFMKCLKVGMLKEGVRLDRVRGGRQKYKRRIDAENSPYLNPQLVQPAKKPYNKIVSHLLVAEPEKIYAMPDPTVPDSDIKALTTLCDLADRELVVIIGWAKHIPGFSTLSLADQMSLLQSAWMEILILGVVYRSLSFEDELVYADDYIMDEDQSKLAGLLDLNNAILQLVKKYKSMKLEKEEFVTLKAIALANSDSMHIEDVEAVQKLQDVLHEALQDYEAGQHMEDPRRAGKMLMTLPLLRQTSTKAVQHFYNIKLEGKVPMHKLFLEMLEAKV
How it was run: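 Exogenous NR-Gal4 chimera activity was assessed in HepG2 cells bearing transfected GAL4-UAS reporters. After 24 h dosing, total RNA underwent RT-PCR, fluorescent primer extension and HpaI digestion before capillary electrophoresis, with gain of signal scored against DMSO.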

[2] = biological target: Glucocorticoid receptor (Homo sapiens) (UniProt P04150); test: ATG_GR_TRANS: Attagene TRANS-FACTORIAL HepG2 Assay for human Glucocorticoid Receptor (GR) (AID 2282978); conditions: HepG2 Attagene TRANS GR reporter, mRNA transcription;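 further: activators score as hits since higher reporter transcript over DMSO is fitted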
Sequence of Glucocorticoid receptor (Homo sapiens) (P04150 whole entry, looked up, the tested form may be a part): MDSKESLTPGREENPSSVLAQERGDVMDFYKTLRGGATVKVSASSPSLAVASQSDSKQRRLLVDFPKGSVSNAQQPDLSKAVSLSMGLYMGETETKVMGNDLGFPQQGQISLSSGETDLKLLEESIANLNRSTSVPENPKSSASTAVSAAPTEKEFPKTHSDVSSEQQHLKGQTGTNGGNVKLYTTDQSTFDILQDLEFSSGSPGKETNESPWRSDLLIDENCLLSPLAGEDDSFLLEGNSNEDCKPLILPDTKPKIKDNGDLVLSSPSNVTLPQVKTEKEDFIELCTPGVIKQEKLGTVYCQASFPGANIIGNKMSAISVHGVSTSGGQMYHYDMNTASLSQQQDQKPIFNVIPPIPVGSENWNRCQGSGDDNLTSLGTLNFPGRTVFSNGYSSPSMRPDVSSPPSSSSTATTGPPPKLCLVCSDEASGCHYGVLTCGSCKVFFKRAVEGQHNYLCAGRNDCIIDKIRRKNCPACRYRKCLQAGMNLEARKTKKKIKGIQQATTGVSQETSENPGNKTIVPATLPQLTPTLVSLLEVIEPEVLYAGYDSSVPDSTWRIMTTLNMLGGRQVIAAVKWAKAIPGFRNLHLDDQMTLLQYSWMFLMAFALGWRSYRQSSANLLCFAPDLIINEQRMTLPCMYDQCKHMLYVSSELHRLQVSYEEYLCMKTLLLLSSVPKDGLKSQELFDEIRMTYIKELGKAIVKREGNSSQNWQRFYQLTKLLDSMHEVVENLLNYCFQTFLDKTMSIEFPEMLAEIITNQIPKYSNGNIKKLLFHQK
How it was run: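 Transiently transfected HepG2 cells express chimeric NR-GAL4 proteins acting on GAL4-UAS reporter units. Compounds are applied for 24 h. mRNA induction over DMSO is measured by capillary electrophoresis.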

[3] = biological target: Bile acid receptor (Homo sapiens) (UniProt Q96RI1); test: ATG_FXR_TRANS: Attagene TRANS-FACTORIAL HepG2 Assay for Farnesoid X Receptor (FXR) (AID 2282979); conditions: HepG2 Attagene TRANS FXR-GAL4 reporter transcription;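 further: hits raise reporter mRNA above DMSO so AC50 marks FXR activation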
Sequence of Bile acid receptor (Homo sapiens) (Q96RI1 whole entry, looked up, the tested form may be a part): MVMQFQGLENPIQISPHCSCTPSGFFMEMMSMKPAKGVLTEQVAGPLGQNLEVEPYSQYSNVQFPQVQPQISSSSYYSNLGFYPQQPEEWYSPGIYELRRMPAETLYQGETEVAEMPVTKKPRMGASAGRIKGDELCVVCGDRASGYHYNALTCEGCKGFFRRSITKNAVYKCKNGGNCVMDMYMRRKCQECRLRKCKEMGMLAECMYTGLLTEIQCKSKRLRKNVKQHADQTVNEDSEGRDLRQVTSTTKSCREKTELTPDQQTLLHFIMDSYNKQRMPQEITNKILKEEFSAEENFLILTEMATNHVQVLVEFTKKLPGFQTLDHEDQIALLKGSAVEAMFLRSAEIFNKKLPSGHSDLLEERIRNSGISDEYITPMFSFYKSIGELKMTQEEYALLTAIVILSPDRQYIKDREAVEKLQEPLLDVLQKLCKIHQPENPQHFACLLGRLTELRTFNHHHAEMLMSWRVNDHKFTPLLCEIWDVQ
How it was run: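 Read-out: fluorescent reporter transcripts quantified by capillary electrophoresis after RT-PCR of total RNA. Source cells were HepG2 transiently carrying chimeric NR-GAL4 plus GAL4-UAS reporter units, dosed 24 h. Activity fitted upward relative to DMSO baseline.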

[4] = biological target: Oxysterols receptor LXR-alpha (Homo sapiens) (UniProt Q13133); test: ATG_LXRa_TRANS: Attagene TRANS-FACTORIAL HepG2 Assay for human Liver X Receptor alpha (LXRa) (AID 2282980); conditions: HepG2 Attagene TRANS reporter, LXRa transactivation
Sequence of Oxysterols receptor LXR-alpha (Homo sapiens) (Q13133 whole entry, looked up, the tested form may be a part): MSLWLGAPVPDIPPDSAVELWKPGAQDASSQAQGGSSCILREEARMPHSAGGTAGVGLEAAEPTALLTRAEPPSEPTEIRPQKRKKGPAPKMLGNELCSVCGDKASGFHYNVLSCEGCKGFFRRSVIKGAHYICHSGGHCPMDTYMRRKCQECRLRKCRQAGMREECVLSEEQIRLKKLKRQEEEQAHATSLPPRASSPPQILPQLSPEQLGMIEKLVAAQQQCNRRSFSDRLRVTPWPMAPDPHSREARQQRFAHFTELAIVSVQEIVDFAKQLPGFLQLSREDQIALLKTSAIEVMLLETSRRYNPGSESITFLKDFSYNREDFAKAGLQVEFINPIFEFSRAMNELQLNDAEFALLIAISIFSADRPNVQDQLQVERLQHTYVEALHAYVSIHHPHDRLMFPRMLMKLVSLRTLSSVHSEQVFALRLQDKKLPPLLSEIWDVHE
How it was run: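 Read-out: reporter transcript levels by RT-PCR plus capillary electrophoresis, fluorescence intensity. Transiently transfected HepG2, exogenous NR-GAL4 chimera, GAL4-UAS reporters; 24 h compound exposure. Activity = increase over DMSO negative control.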

[5] = biological target: Hepatocyte nuclear factor 4-alpha (Homo sapiens) (UniProt P41235); test: ATG_HNF4a_TRANS: Attagene TRANS-FACTORIAL HepG2 Assay for human Hepatocyte Nuclear Factor 4 alpha (HNF4a) (AID 2282982); conditions: HepG2 HNF4a transactivation reporter, mRNA readout
Sequence of Hepatocyte nuclear factor 4-alpha (Homo sapiens) (P41235 whole entry, looked up, the tested form may be a part): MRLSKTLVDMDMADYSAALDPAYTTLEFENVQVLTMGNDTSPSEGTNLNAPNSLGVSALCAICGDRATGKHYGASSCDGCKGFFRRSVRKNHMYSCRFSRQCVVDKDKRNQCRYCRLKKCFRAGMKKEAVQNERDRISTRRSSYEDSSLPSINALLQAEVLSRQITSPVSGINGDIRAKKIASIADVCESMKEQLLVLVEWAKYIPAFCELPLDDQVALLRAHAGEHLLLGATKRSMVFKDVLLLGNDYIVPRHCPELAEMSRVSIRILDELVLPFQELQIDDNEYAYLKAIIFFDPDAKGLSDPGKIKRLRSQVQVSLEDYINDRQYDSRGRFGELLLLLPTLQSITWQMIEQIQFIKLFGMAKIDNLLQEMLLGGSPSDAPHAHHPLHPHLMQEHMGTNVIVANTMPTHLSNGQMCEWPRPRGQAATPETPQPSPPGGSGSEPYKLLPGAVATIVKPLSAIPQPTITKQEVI
How it was run: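 Using HepG2 liver cells transfected with GAL4-UAS reporter units, chemical-induced mRNA increases were assessed after 24 hours. Fluorescent RT-PCR fragments were separated by capillary electrophoresis and compared with DMSO negative controls.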

[6] = ATG_M_32_TRANS: Attagene TRANS-FACTORIAL HepG2 Assay for M32 Transcription Factor (Internal Marker) (AID 2282984); conditions: HepG2 Attagene TRANS M32 internal marker reporter
How it was run: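 Fluorescence-detected mRNA induction, HepG2 liver cells, 24 h after dosing. Multiple GAL4-UAS reporter units introduced by transient transfection; background-control endpoint analysed for gain of signal against DMSO.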

[7] = biological target: Nuclear receptor subfamily 4 group A member 2 (Homo sapiens) (UniProt P43354); test: ATG_NURR1_TRANS: Attagene TRANS-FACTORIAL HepG2 Assay for human Nuclear Receptor Related Protein 1 (NURR1) (AID 2282985); conditions: HepG2 Attagene TRANS reporter, mRNA readout
Sequence of Nuclear receptor subfamily 4 group A member 2 (Homo sapiens) (P43354 whole entry, looked up, the tested form may be a part): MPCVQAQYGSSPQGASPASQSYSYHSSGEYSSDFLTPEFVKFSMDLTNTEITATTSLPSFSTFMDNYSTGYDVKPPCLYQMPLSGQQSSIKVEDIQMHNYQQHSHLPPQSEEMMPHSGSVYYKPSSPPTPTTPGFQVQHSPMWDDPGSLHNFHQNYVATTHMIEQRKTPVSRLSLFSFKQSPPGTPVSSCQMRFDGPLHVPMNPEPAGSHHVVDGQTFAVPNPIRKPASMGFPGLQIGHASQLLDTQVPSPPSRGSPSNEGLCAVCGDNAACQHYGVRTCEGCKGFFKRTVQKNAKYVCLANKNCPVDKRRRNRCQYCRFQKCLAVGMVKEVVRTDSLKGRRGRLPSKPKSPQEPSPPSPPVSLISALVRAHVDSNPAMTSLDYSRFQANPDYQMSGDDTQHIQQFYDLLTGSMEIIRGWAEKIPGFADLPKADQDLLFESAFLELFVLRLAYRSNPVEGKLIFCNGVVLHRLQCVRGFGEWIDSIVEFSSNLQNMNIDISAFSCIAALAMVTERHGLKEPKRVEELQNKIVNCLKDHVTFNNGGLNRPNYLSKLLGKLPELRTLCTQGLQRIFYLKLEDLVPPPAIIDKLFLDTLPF
How it was run: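 Chimeric NR-Gal4 proteins were expressed in human HepG2 cells bearing GAL4-UAS reporter units, and induced reporter mRNA was quantified 24 h post-dosing by RT-PCR and capillary electrophoresis.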

[8] = ATG_M_06_TRANS: Attagene TRANS-FACTORIAL HepG2 Assay for M06 Transcription Factor (Internal Marker) (AID 2282983); conditions: HepG2 Attagene TRANS M06 internal marker reporter
How it was run: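 Read-out: fluorescent reporter cDNA fragments resolved by capillary electrophoresis after RT-PCR and HpaI cut. Source cells were HepG2 carrying transfected multi-reporter GAL4 constructs, dosed 24 h. Increase over DMSO control analysed.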

[9] = biological target: Transcriptional activator Myb (Homo sapiens) (UniProt P10242); test: ATG_Myb_CIS: Attagene CIS-FACTORIAL HepG2 Assay for human Myeloblastosis (Myb) Proto-Oncogene Transcription Factor (AID 2282986; active means hit-call score of the fitted dose curve at least 0.9, where 1 is the maximum; inactive means score below 0.9); conditions: HepG2 Attagene CIS-FACTORIAL Myb reporter transcription; actives raise or lower the signal
Sequence of Transcriptional activator Myb (Homo sapiens) (P10242 whole entry, looked up): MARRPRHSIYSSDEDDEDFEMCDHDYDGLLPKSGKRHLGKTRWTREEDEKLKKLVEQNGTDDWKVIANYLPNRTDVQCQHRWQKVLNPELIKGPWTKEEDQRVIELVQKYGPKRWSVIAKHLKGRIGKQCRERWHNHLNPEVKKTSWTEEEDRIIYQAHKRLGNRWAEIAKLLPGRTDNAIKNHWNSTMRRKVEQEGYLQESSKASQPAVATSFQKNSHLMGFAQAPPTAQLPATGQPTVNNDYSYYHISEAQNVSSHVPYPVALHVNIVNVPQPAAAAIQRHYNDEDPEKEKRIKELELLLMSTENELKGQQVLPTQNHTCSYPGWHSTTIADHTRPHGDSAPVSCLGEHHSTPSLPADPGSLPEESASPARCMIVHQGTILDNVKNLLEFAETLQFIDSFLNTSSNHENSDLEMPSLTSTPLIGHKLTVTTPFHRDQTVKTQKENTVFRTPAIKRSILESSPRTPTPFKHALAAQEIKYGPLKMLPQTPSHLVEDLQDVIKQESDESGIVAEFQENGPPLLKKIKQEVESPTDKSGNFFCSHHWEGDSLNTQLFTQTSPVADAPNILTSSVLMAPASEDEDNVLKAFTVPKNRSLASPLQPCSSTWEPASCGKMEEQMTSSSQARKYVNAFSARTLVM
How it was run: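 Using HepG2 liver cells bearing transiently transfected cis-promoter reporter constructs, the assay measures induction or loss of reporter mRNA after 24 hours of dosing. Detection used fluorescently labeled RT-PCR products separated by capillary electrophoresis.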

[10] = biological target: Oxysterols receptor LXR-beta (Homo sapiens) (UniProt P55055); test: ATG_LXRb_TRANS: Attagene TRANS-FACTORIAL HepG2 Assay for human Liver X Receptor beta (LXRb) (AID 2282981); conditions: HepG2 Attagene TRANS GAL4-LXRb reporter, mRNA
Sequence of Oxysterols receptor LXR-beta (Homo sapiens) (P55055 whole entry, looked up, the tested form may be a part): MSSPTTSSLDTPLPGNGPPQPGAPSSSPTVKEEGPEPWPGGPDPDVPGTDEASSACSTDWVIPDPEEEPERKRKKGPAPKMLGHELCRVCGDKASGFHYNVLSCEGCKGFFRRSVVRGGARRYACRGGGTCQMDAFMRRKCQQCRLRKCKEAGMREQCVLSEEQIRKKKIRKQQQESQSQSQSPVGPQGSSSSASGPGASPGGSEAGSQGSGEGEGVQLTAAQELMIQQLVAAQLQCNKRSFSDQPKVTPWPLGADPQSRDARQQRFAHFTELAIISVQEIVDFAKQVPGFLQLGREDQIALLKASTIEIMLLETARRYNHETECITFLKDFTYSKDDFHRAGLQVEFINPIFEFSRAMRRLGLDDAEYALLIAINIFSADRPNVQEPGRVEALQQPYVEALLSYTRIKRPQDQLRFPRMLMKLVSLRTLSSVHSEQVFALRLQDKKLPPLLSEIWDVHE
How it was run: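 Liver-derived HepG2 cells transfected with Gal4-responsive reporters were dosed for 24 h. Activation was scored as rise in reporter mRNA, by RT-PCR and capillary electrophoresis, above DMSO baseline.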

Measured: AC50

OB(O)O
not listed: [8] | [9] | [10]
inactive: all other assays above

C[C@]12C[C@H](O)[C@H]3[C@@H](CCC4=CC(=O)CC[C@@]43C)[C@@H]1CC[C@@H]2C(=O)CO
active: [2] 129 nM [middle of 4 runs]
not listed: [1] | [5] | [10]
inactive: all other assays above

CC(C)(c1ccc(O)cc1)c1ccc(O)cc1
inactive: [1] | [4] | [10] | [5] | [8] | [6] | [7] | [9]
active: [7] 44 µM

COc1nc(C)nc(NC(=O)NS(=O)(=O)c2ccccc2OCCCl)n1
active: [4] 17.1 µM
not listed: [6] | [10]
inactive: all other assays above

COC(=O)c1ccc(CNS(C)(=O)=O)cc1S(=O)(=O)NC(=O)Nc1nc(OC)cc(OC)n1
inactive: [1] | [2] | [4] | [5] | [8]

CN(C)C(=O)Nc1ccc(Cl)c(Cl)c1
not listed: [3] | [10]
inactive: all other assays above

CCN(Cc1c(F)cccc1Cl)c1c([N+](=O)[O-])cc(C(F)(F)F)cc1[N+](=O)[O-]
inactive: [1] | [10] | [5] | [6] | [7]

O=C(c1ccccc1)C1CCCCC1
inactive: [2] | [3] | [4] | [8] | [6] | [7]

CCCN(CCC)c1c([N+](=O)[O-])cc(C(F)(F)F)c(N)c1[N+](=O)[O-]
inactive: [1] | [4] | [10] | [5] | [8] | [9]

COC(=O)c1cccc(C)c1S(=O)(=O)NC(=O)Nc1nc(OCC(F)(F)F)nc(N(C)C)n1
inactive: [1] | [2] | [4] | [6] | [7]

CCCN(CCC)C(=O)SCC
inactive: [2] | [4] | [10] | [5] | [8] | [6]

CCSC(=O)N(CC(C)C)CC(C)C
inactive: [1] | [2] | [10] | [8] | [6] | [7]

c1ccc(Nc2ccccc2)cc1
inactive: [1] | [4] | [10] | [5] | [8] | [6]

COC(=O)c1c(Cl)nn(C)c1S(=O)(=O)NC(=O)Nc1nc(OC)cc(OC)n1
not listed: [7] | [9] | [10]
inactive: all other assays above

CC(C)CCCCCCc1ccc(O)cc1
active: [2] 42.2 µM | [3] 19.2 µM | [4] 11.1 µM | [8] 50.3 µM | [6] 53.4 µM | [7] 11.1 µM
inactive: [2] | [3] | [4] | [5] | [8] | [6] | [7]

O=C(c1ccc(O)cc1O)c1ccc(O)cc1O
not listed: [1] | [9]
inactive: all other assays above

CCOC(=O)NCCOc1ccc(Oc2ccccc2)cc1
inactive: [1] | [3] | [4] | [8] | [7]

C#C[C@]1(O)CC[C@H]2[C@@H]3CCC4=CC(=O)CC[C@@H]4[C@H]3CC[C@@]21CC
not listed: [1] | [3] | [5]
inactive: all other assays above

CCOC(=O)C(C)Oc1ccc(Oc2nc3ccc(Cl)cc3o2)cc1 (configuration not stated)
inactive: [1] | [2] | [4] | [5] | [7] | [9]

Oc1ccc(C(c2ccc(O)cc2)C(Cl)(Cl)Cl)cc1
inactive: [2] | [3] | [4] | [8] | [6]

Cc1nn(C)c(Oc2ccccc2)c1C=NOCc1ccc(C(=O)OC(C)(C)C)cc1
inactive: [1] | [5] | [6] | [7]
active: [4] 1.31 µM

S=C(S)NCCNC(=S)S.[Mn+2].[S-]C([S-])=NCCN=C([S-])[S-].[Zn+2]
not listed: [1] | [3]
inactive: all other assays above

COC(=O)CSc1cc(N=c2sc(=O)n3n2CCCC3)c(F)cc1Cl
inactive: [2] | [3] | [4] | [8]

C[C@]12CC[C@@H]3c4ccc(O)cc4C[C@@H](CCCCCCCCCS(=O)CCCC(F)(F)C(F)(F)F)[C@H]3[C@@H]1CC[C@@H]2O (some centres not stated)
not listed: [9] | [10]
inactive: all other assays above

Reference: PubChem BioAssay (EPA / NIEHS)
